Experimental data: ChEMBL document CHEMBL4513134, “CO-ADD screening of University of Queensland (Australia) compounds” (2021)
Measured potencies and affinities stand elsewhere.

Legend:
Staphylococcus aureus = settings: Concentration 32 ug.mL-1; ASSAY_TEST Inhibition of Bacterial Growth; detection method Absorption (OD600); MEDIA CAMHB; plate type 384well; NBS; CORNING #3640; time 18 hr
Escherichia coli = settings: Concentration 32 ug.mL-1; ASSAY_TEST Inhibition of Bacterial Growth; detection method Absorption (OD600); MEDIA CAMHB; plate type 384well; NBS; CORNING #3640; time 18 hr

SMILES: Cn1c([N+](=O)[O-])cnc1C(=O)NCc1cccc(OC(F)(F)F)c1
- Inhibition (Staphylococcus aureus): 39.06%
- Inhibition (Escherichia coli): 5.07%

SMILES: CC(NC(=O)c1ncc([N+](=O)[O-])n1C)c1ccc(F)cc1 (stereo not given)
- Inhibition (Staphylococcus aureus): 34.68%
- Inhibition (Escherichia coli): 2.11%

SMILES: Cn1c([N+](=O)[O-])cnc1C(=O)NCc1ccccn1.O=C(O)C(F)(F)F
- Inhibition (Staphylococcus aureus): 45.26%
- Inhibition (Escherichia coli): -0.31%

SMILES: Cn1c([N+](=O)[O-])cnc1C(=O)N1CCCC1
- Inhibition (Staphylococcus aureus): 47.23%
- Inhibition (Escherichia coli): 5.01%

SMILES: Cn1c([N+](=O)[O-])cnc1C(=O)NCc1ccc(OC(F)(F)F)cc1
- Inhibition (Staphylococcus aureus): 35.57%
- Inhibition (Escherichia coli): 3.65%

SMILES: Cn1c([N+](=O)[O-])cnc1C(=O)NCc1ccc(F)cc1
- Inhibition (Staphylococcus aureus): 28.26%
- Inhibition (Escherichia coli): 3.69%

SMILES: CN(C)C(=O)c1ncc([N+](=O)[O-])n1C
- Inhibition (Staphylococcus aureus): 42.28%
- Inhibition (Escherichia coli): 6.99%

SMILES: Cn1c([N+](=O)[O-])cnc1C(=O)N1CCOCC1
- Inhibition (Staphylococcus aureus): 46.51%
- Inhibition (Escherichia coli): 8.52%

SMILES: Cc1ccc(CCNC(=O)c2ncc([N+](=O)[O-])n2C)cc1
- Inhibition (Staphylococcus aureus): 48.13%
- Inhibition (Escherichia coli): 11.97%

SMILES: Cn1c([N+](=O)[O-])cnc1C(=O)NC1CC1
- Inhibition (Staphylococcus aureus): -13.42%
- Inhibition (Escherichia coli): -3.03%
